Hit rate of the full screen: of about 190,000 compounds, about 810 (0.43%) were called active. Cut-off read from the data, not from the text of the source: active = inhibition above about 50%; inactive = the rest. Many of the other results were omitted from the sample, so actives are more common in it than they were.
Target: Mannose-6-phosphate isomerase (Homo sapiens) (UniProt P34949)
Assay: inhibitors of human PMI, primary screen, biochemical, fluorescence intensity, coupled assay (AID 1209);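 note: plate controls were DMSO vehicle for no effect and wells lacking substrate for full effect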
Conditions: purified PMI enzyme, at 20 µM, stronger effect = higher value

Sequence of Mannose-6-phosphate isomerase (Homo sapiens) (P34949 whole entry, looked up): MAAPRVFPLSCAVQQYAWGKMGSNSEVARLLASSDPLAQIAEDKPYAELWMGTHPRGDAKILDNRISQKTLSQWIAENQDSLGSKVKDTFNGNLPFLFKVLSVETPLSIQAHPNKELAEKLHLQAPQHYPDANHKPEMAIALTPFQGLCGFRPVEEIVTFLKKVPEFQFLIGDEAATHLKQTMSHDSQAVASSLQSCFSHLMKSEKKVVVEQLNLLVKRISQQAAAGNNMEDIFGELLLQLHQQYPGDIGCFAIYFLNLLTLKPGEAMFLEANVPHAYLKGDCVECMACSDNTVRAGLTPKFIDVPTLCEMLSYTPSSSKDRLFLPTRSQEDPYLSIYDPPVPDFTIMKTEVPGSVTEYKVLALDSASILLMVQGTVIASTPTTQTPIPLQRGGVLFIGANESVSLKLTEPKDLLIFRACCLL

inhibition, active:
Cc1ccc(NC(=S)C2=C(O)c3sccc3N(C)S2(=O)=O)cc1 56.1%, COc1cc(O)c(NC(C)=O)c2nonc12 64.6%, Cc1cc(SCC(=O)N/N=C/c2ccc(O)c(O)c2O)c(C)cc1Br 79.9%, CCC(C)C(=O)N1c2ccccc2C(=C2SC(C(=O)OC)=C(C(=O)OC)S2)C(=S)C1(C)C (stereo not drawn) 63.8%, Cc1ccc(-n2nc3cc(C)c(N)cc3n2)cc1 75.3%, Oc1ccc(-c2cn3c(n2)SCC3)cc1O 59.5%

inhibition, inactive:
CNCCCNC(=O)c1ccc(/C=N/O)nc1 -9.8%, Cc1cc(C)n(C(=O)c2ccncc2)n1 6.1%, O=C(NCCN1C(=O)S/C(=C\c2ccccc2)C1=O)C1CCN(S(=O)(=O)c2cccs2)CC1 8.1%, O=C(CNC(=O)c1cccs1)NCC(=O)OCc1cccc(Cl)c1 4.5%, CSc1ccc(-c2nc(O)c3cnccn23)cc1 -16.4%, CCOC(=O)C1CCN(CCC(=O)Nc2ccc(Cl)cc2)CC1 7.1%, CCN(CC(=O)NCc1ccc(F)cc1)Cc1cc(=O)n2ccsc2n1 -30.2%, CC(Oc1ccccc1)C(=O)N1CCN=C1SCc1ccccc1 (stereo not drawn) -6.4%, CC1CCC(NC(=O)Cn2ncc3ccccc32)CC1 (stereo not drawn) 8.4%, O=[N+]([O-])c1cc(-c2ncccn2)cs1 -13.4%, CN(C)/C=C1/Oc2c(ccc3ccccc23)C1=O 21.5%, Cc1ccc(CC2CC(=O)N(C(Cc3ccccc3)C(=O)O)C2=O)cc1 (stereo not drawn) 0.9%, CSC1=N/C(=C\c2ccc(C)s2)C(=O)S1 7%, O=C1CSC(=Nc2ccccc2)N1Cc1ccccc1 6.4%, Cc1ncc(CO)c(/C=N/NC(=O)c2ccc(Br)cc2)c1O 15.7%, O=C(CCS(=O)(=O)c1ccc(Cl)cc1)OCC(=O)N1CCCCC1 9.3%, CCOC(=O)c1ccc(N/C(=N\S(=O)(=O)c2ccccc2C)c2ccccc2)cc1 10.9%, O=C(/C=C/c1c(Cl)cccc1Cl)NCCc1ccccc1 -10%, O=C(CCN1CCCCCC1)Nc1ccc(F)c(F)c1 -7.5%, CCc1ccc2c(c1)CCCN2C(=O)c1ccccc1C(=O)O 0.4%, O=C(CN1C(=O)CCC1=O)c1ccc(-c2ccccc2)cc1 5.6%, COC(=O)c1ccc(COC(=O)C23CC4CC(CC(O)(C4)C2)C3)o1 1.1%
